The results in this text go back to PubChem BioAssay AID620 (Sanford-Burnham Center for Chemical Genomics, 2007).

The whole screen tested about 87,000 compounds, of which about 360 (0.41%) were called active. No stated cut-off is given here; in the data, active means cytotoxicity above about 50%; inactive means the rest. The full list was thinned out, with actives kept by preference.

This experiment is described as follows: cytotoxicity in HT1080 fibrosarcoma cells, cell-based, fluorescence readout (AID 620).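 Further: cells exposed to compound overnight then 4 h with Alamar Blue; 0% = vehicle DMSO and 100% = killing control.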 To be noted: HT1080 viability, at 10 µM, hits give high values.
`CC1CC(C)CN(C(=O)c2ccccc2Nc2ccc(SC(F)F)cc2)C1` (configuration not stated): the cytotoxicity was -5.3% (inactive). With `OC(CCN1CCCC1)(c1ccccc1)C1CCCCC1` (configuration not stated), the cytotoxicity was -2.5% (inactive).

With `CCOc1ccc(NC(=O)CSc2nnc(C)n2CC2CCCO2)cc1` (configuration not stated), the cytotoxicity is -2.7% (inactive). For `COc1ccc(NS(=O)(=O)c2cc(C)ccc2NC(=O)c2cc(C)oc2C)cc1`, the cytotoxicity is 67.9% (active). As to `COc1ccc(-c2cnc3nc[nH]c(=O)c3n2)cc1`, the cytotoxicity was -12.3% (inactive). For `COc1ccc(N2CC(O)=C(c3nc4ccccc4s3)C2=N)c(OC)c1`, the cytotoxicity is -0.1% (inactive). For `CN(C)c1ccc(-c2nn3c(-c4ccc(Cl)cc4Cl)nnc3s2)cc1`, the cytotoxicity was 52.2% (active). For `COc1ccc(-c2cc(C(=O)N3CCN(c4ccccn4)CC3)c3ccccc3n2)cc1` the value was 3.7% (inactive); for `CC(=O)c1cn(CC(=O)Nc2ccccc2C)c2ccccc12`, -1.9% (inactive); for `COc1ccccc1Oc1ccc(S(=O)(=O)N2CCOCC2)cc1S(=O)(=O)N1CCOCC1`, -0.3% (inactive). With `CCOC(=O)c1c(C)sc2c1N(C(C)=O)c1cc(Cl)ccc1S2`, the cytotoxicity was 17.6% (inactive). For `COc1cc(C)c(C(C)C)cc1S(=O)(=O)n1ccnc1` the value was -1.7% (inactive).

In the case of `NC(=O)c1ccccc1OCC(=O)NS(=O)(=O)c1ccc(Cl)cc1`, the cytotoxicity is -12.8% (inactive). For `COC(=O)c1ccc(OC(=O)c2ccc(OC)c(OC)c2)c(OC)c1` the value was -8% (inactive); for `CCCN1CCN(C(c2cc3cc4c(cc3[nH]c2=O)OCO4)c2nnnn2C(C)(C)C)CC1` (configuration not stated), 1.4% (inactive); for `CCOc1ccc(Br)cc1S(=O)(=O)Nc1ccccc1N1CCOCC1`, 4.5% (inactive). On to `CCOC(=O)N1CCN(C(=O)CSc2nc3ccccc3c(=O)n2-c2ccccc2)CC1`, for which the cytotoxicity was 5.2% (inactive). Turning to `COc1ccccc1NC(=S)NNC(=O)c1ccc(Cl)cc1Cl`, the cytotoxicity is -4% (inactive). As for `CC(=O)N1CCCc2cc(S(=O)(=O)N(CC(C)C)CC(C)C)ccc21`, the cytotoxicity is -25.7% (inactive). For `COC(=O)c1ccc(C(=O)OC)c(NC(=O)CSc2nc(-c3ccco3)cc(C(F)(F)F)n2)c1` the value was 5.6% (inactive).

`Cc1ccc(S(=O)(=O)NCc2cccnc2)s1`: the cytotoxicity is -11.9% (inactive). For `Cc1ccnc(NS(=O)(=O)c2ccc(Oc3ccccc3)cc2)c1` the value was 7.3% (inactive); for `CC1=CCC(Cc2nc3ccccc3o2)C1(C)C` (configuration not stated), 0.6% (inactive).

Regarding `O=C(C1CC1)N1CCCN(C(=O)C2CC2)CC1`, the cytotoxicity is 1.3% (inactive).

For the compound `Cc1nnc(Sc2nc(Sc3nnc(C)s3)nc(N3CCN(C)CC3)n2)s1`, the cytotoxicity was 59.7% (active). Consider `O=C(Nc1ccc(N2CCN(C(=O)c3ccco3)CC2)c(Cl)c1)c1c(F)c(F)c(F)c(F)c1F`, for which the cytotoxicity was -3% (inactive). With `CCOc1cc(N2CCOCC2)c(OCC)cc1NS(=O)(=O)c1ccc(Cl)s1`, the cytotoxicity is 51.9% (active).

`COc1ccc(C(=O)c2ccc(OC)c3cccc(O)c23)cc1OC`: the cytotoxicity is -5.2% (inactive). For the compound `Cc1ccc(NC2=NC3(CCCCC3)N=C(N)N2)c(C)c1`, the cytotoxicity is 33% (inactive). Regarding `O=C(N1CCN(CCO)CC1)N1c2ccccc2C=Cc2ccccc21`, the cytotoxicity is 3.2% (inactive). Turning to `O=C(CN1CCN(c2ccccn2)CC1)N1c2ccccc2Sc2ccc(C(F)(F)F)cc21`, the cytotoxicity is 6.6% (inactive). Take `CCOC(=O)c1ccc(NC(=O)C(CC)(CC)C(=O)OCC)cc1`: the cytotoxicity is -4.9% (inactive).

Take `CCc1ccc(C2=CC(c3cc(Br)ccc3F)n3ncnc3N2)cc1` (configuration not stated): the cytotoxicity was 44.7% (inactive). For the compound `COc1ccc(C2C(C#N)=C(N)Oc3cc(O)ccc32)cc1OC` (configuration not stated), the cytotoxicity is -13.3% (inactive). Regarding `O=C1C2CCCN2C(c2cccc(F)c2)N1c1cccc(Cl)c1` (configuration not stated), the cytotoxicity was 8.3% (inactive). As for `CCN1CCN(Cc2nc3c(c(=O)[nH]c(=O)n3C)n2Cc2ccccc2Cl)CC1`, the figure is 4.2% (inactive). As to `Cc1oc2c(c1C(=O)Nc1cccc(C(=O)O)c1)CCCC2`, the cytotoxicity is 9.3% (inactive).

In the case of `COc1ccc(CCNS(=O)(=O)c2ccc3c(c2)oc(=O)n3C)cc1OC`, the cytotoxicity was 3.2% (inactive). For the compound `Cn1c(C(=O)N2CCC(C(=O)N3CCOCC3)CC2)cc2sccc21`, the cytotoxicity was 4.3% (inactive). In the case of `CC1=CC(C)(C)N(C(=O)CN2C(=O)c3ccccc3C2=O)c2ccccc21`, the cytotoxicity was 12.7% (inactive). Turning to `Cc1noc(C)c1COc1ccc(C(=O)OCC(=O)N2CC(=O)Nc3ccccc32)cc1`, the cytotoxicity was -12.1% (inactive). For `O=C(COc1ccccc1)NCC(c1cccs1)N1CCOCC1` (configuration not stated) the value was -8.1% (inactive); for `CSc1cc(-c2ccccc2)n(Cc2ccc(Cl)cc2Cl)c(=O)c1C#N`, -9.5% (inactive); for `CCCCNC(=O)c1cc2c(=O)n3cccc(C)c3nc2n(Cc2ccncc2)c1=N`, 54.1% (active). As for `N#Cc1cccc(Cn2nnc(-c3ccccc3)n2)c1`, the cytotoxicity was 13.7% (inactive). Take `Nc1ccc2c(c1)C(=O)C(=O)c1ccccc1-2`: the cytotoxicity was 92.7% (active).

Regarding `Cc1nn(-c2ccc(F)cc2)c2sc(C(=O)N3CCCCCC3)cc12`, the cytotoxicity is -14% (inactive). Turning to `CCc1ccc2[nH]cc(C(=O)N3CCCCCC3)c(=O)c2c1`, the cytotoxicity is -11% (inactive). As for `CSc1cc(-c2ccccc2)n(Cc2ccccc2Cl)c(=O)c1C#N`, the cytotoxicity was 57.5% (active). Regarding `CC(=O)c1ccc(Oc2cc(C)nc(NCc3ccccc3)n2)cc1`, the cytotoxicity is -1% (inactive). With `O=C(Nc1ccccc1N1CCCCC1)c1ncoc1-c1ccc(F)cc1`, the cytotoxicity was -6.7% (inactive). For the compound `Cn1c(=O)c2c(nc(NCc3ccccc3)n2Cc2ccc(F)cc2)n(C)c1=O`, the cytotoxicity was -1.5% (inactive).

Regarding `Cc1ccccc1-n1cnc2cc(NCc3cccs3)ccc21`, the cytotoxicity is 33.7% (inactive). Turning to `CO/N=C/C(=N\Nc1ccc(OC)cc1)C(=O)c1ccc(OC)cc1`, the cytotoxicity was 11.7% (inactive). For `O=C(N1CCN(c2ccccn2)CC1)N1c2ccccc2Sc2ccccc21` the value was 59.7% (active); for `O=C(COC(=O)c1cnccn1)NCCc1ccccc1`, -15.3% (inactive). Regarding `Cc1sc2ncnc(NCC3CCCO3)c2c1C` (configuration not stated), the cytotoxicity is -6.6% (inactive).

Regarding `C=CCNC(=O)C12CC3(C)CC(C)(CC(C)(C3)C1)C2`, the cytotoxicity was -24.6% (inactive). As for `CC1=CC(C)(C)N(S(=O)(=O)c2ccc(F)cc2)c2ccccc21`, the cytotoxicity was 34.7% (inactive).

On to `COc1ccc(C(=O)N2CCN(c3cccc(Cl)c3)CC2)cc1`, for which the cytotoxicity was -4.7% (inactive). In the case of `CCOC(=O)c1c(NC(=O)CN(C)C)sc(C(=O)N(CC)CC)c1C`, the cytotoxicity is 25.3% (inactive). For `C(=C\c1ccccc1)/CSc1nnc(-c2ccncc2)n1Cc1ccco1` the value was -2.1% (inactive); for `Cc1ccc(C2CC(=O)Nc3cc4c(cc32)OCO4)o1` (configuration not stated), 40% (inactive). Turning to `COc1ccc(-n2nnnc2-c2ccccc2)cc1`, the cytotoxicity is 58.8% (active).

On to `O=C(c1ccc(F)cc1)N1CCN(c2ncccn2)CC1`, for which the cytotoxicity was 2% (inactive). In the case of `Cc1c(C(=O)OCC(C)C)[nH]c2c1C(=O)CC(c1cccs1)C2` (configuration not stated), the cytotoxicity is 66% (active). For `COc1ccc(NC(=O)/C(Cl)=C(/Cl)S(=O)(=O)Cc2ccccc2)cn1` the value was 79.3% (active); for `O=S(=O)(Nc1ccccn1)c1ccc(Cl)cc1`, -6.1% (inactive); for `COC(=O)CN(Cc1ccco1)S(=O)(=O)c1ccccc1`, 1.2% (inactive).

With `CCCOc1ccc(Br)cc1/C=N/O`, the cytotoxicity was -13% (inactive). In the case of `CC(CCc1ccccc1)NC(=O)CSc1nnnn1C` (configuration not stated), the cytotoxicity was 9.7% (inactive). As for `COc1ccc(-c2nnc(Nc3nc4c(OC)cccc4s3)o2)c(OC)c1`, the cytotoxicity was 8.4% (inactive).

Consider `CCCS(=O)(=O)C(=C(Nc1ccc(OC)cc1)Nc1ccc(OC)cc1)S(=O)(=O)CCC`, for which the cytotoxicity is 7.4% (inactive). As for `O=C1C=C(N(CCO)CCO)C2(CCCCC2)O1`, the cytotoxicity was -7.3% (inactive). On to `COc1cccc(-c2cc(C(=O)Nn3cnnc3)c3ccccc3n2)c1`, for which the cytotoxicity was 11.6% (inactive). As for `COC(=O)[C@@H]1C[C@@H]2CC[C@@H](O)C[C@@H]2N1Cc1ccc(Cl)cc1`, the figure is 4.3% (inactive); as for `Cc1nnc(SCC(=O)c2cc(C)n(-c3ccc4c(c3)OCO4)c2C)s1`, 61.4% (active). For `C/C=C(\CS(=O)(=O)c1ccccc1)S(=O)(=O)c1ccccc1` the value was -9.9% (inactive); for `Cn1c(=N)n(CC(O)c2ccco2)c2ccccc21` (configuration not stated), -14.7% (inactive); for `COc1ccc(-c2cc(C(F)(F)F)n3nc(C)cc3n2)cc1`, -1.8% (inactive). With `Cc1ccc(C2C(C#N)=C(N)Oc3n[nH]c(C)c32)cc1` (configuration not stated), the cytotoxicity was 1.3% (inactive). For `CCOc1ccccc1C1CC(=O)NC2=C1C(=O)CCC2` (configuration not stated) the value was 11.2% (inactive).

Turning to `CN(C(=O)c1cc2n(n1)C(C(F)(F)F)CC(c1ccco1)N2)c1ccccc1` (configuration not stated), the cytotoxicity was 56.4% (active).

Turning to `Cc1ccc(N2CCN(S(=O)(=O)c3ccc(F)cc3)CC2)c(C)c1`, the cytotoxicity was -3.9% (inactive). Regarding `COc1ccccc1-n1cnc2cc(NCc3cccs3)ccc21`, the cytotoxicity was 60% (active). `O=C(CN1C(=O)NC(Cc2ccccc2)C1=O)Nc1ccccc1` (configuration not stated): the cytotoxicity is -3.1% (inactive).

On to `O=c1c2ccccc2nnn1CSc1nc2ccccc2c(=O)n1Cc1ccco1`, for which the cytotoxicity is -4.3% (inactive). As for `COc1ccc(Nc2nc(C)cc(C)c2C(N)=O)cc1`, the figure is 3.9% (inactive); as for `CN1Cc2cc(C(=O)c3cc(Cl)cc(CSc4ncccn4)c3O)cnc2NC1=O`, 70.1% (active); as for `COC(=O)[C@@H]1C[C@H]2CC[C@H](O)C[C@H]2N1Cc1ccc(-c2ccccc2)cc1`, 68.8% (active).

Take `COc1ccc(NS(=O)(=O)c2cc(C)ccc2C)cc1`: the cytotoxicity is 2.8% (inactive). For `COc1ccc2[nH]cc(C(=O)N3CCCCC3)c(=O)c2c1`, the cytotoxicity was -0.4% (inactive).

`COc1ccc(Nc2nc(N3CCCC3)c3ccccc3n2)cc1`: the cytotoxicity was 19.5% (inactive). For `Cc1cc2c(N)cccc2nn1`, the cytotoxicity is -9.9% (inactive). As for `CCCCOC(=O)c1ccc(NC(=O)CSc2nncn2C)cc1`, the cytotoxicity is 61.2% (active). For the compound `O=C(Nc1ccc(N2CCN(Cc3ccccc3)CC2)cc1)c1ncn[nH]1`, the cytotoxicity is -2.9% (inactive).

`Cn1cnc([N+](=O)[O-])c1NC(C)(C)C`: the cytotoxicity was 8.7% (inactive).

Turning to `CCCCCOc1ccc(Br)cc1/C(C)=N/NC1=NCCN1`, the cytotoxicity was 74.8% (active).

`O=C(CCn1cccc1)Nc1ccccc1F`: the cytotoxicity is -5.1% (inactive).

On to `COc1ccc(C(=O)c2ccc(N(C)C)cc2)c2ccccc12`, for which the cytotoxicity was 63.3% (active).

As to `Cc1nnc(SCC(=O)Nc2cc(C(F)(F)F)ccc2N2CCOCC2)o1`, the cytotoxicity is 7% (inactive). Turning to `CC(C)c1ccc(NC(=S)NCc2cccs2)cc1`, the cytotoxicity was -17.4% (inactive). In the case of `CCc1ccc(OC)c(S(=O)(=O)Nc2ccccc2C)c1`, the cytotoxicity was 3.8% (inactive).

As to `CCCSc1ccc2nc(NC(=O)OC)[nH]c2c1`, the cytotoxicity is 40% (inactive). Consider `CCOC(=O)c1cnc(SCc2ccc(C)cc2)nc1N`, for which the cytotoxicity is 5.8% (inactive). Take `COc1ccc(N2CCN(C(=O)c3ccc(CS(=O)(=O)c4ccc(OC)cc4)o3)CC2)cc1`: the cytotoxicity was -8.4% (inactive). As for `Cc1cc(C)n(-c2nc3c(c(=O)[nH]c(=O)n3C)n2CCc2ccccc2)n1`, the figure is 15.7% (inactive).
